Measurements from PubChem BioAssay (NCATS).
“And” between values parts separate entries of the source, which are not always exact repeats. Equal entries are not always repeated. Records with an inconclusive call do not appear. The source made the active and inactive calls. Unless noted, calls follow the shape of the dose curve; as a rule, active = well fitted curve in the direction sought with a large enough effect; inconclusive = small, poorly fitted or top-dose-only effect, or another doubt; inactive = no such curve, though single readings can be large; an effect the other way counts as inactive or inconclusive.

Key:
HeLa = experiment: Primary qHTS to identify gynecologic anti-cancer compounds using libraries of approved drugs and bioactive compounds (AID 1345084); conditions: Gynecologic cancer cell panel viability, ATPlite luminescence, 48 h; series mostly up to 57.5 µM; also: nearly all actives have a fitted effect of over 55% in size; also: potency is read from the fitted curve at half-maximal effect
In short: (§1)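 Cells, 1,000 per well, were allowed to settle for 16 h at 37 C before compound addition. Five concentrations were tested for 48 h, and viability was read by ATPlite luminescence after 15 min at room temperature.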

JEG-3 = experiment: as above; conditions: Gynecologic cancer cell panel viability, ATPlite luminescence, 48 h; series mostly up to 57.5 µM
In short: as §1

PA-1 = experiment: as above; conditions: Gynecologic cancer cell panel viability, ATPlite luminescence, 48 h; series mostly up to 57.5 µM
In short: as §1

Tov-21-G = experiment: as above; conditions: Gynecologic cancer cell panel viability, ATPlite luminescence, 48 h; series mostly up to 57.5 µM
In short: as §1

Tov112D = experiment: as above; conditions: Gynecologic cancer cell panel viability, ATPlite luminescence, 48 h; series mostly up to 57.5 µM
In short: as §1

C33A = experiment: as above; conditions: Gynecologic cancer cell panel viability, ATPlite luminescence, 48 h; series mostly up to 57.5 µM
In short: as §1

CASKI = experiment: as above; conditions: Gynecologic cancer cell panel viability, ATPlite luminescence, 48 h; series mostly up to 57.5 µM
In short: as §1

SKOV3 = experiment: as above; conditions: Gynecologic cancer cell panel viability, ATPlite luminescence, 48 h; series mostly up to 57.5 µM
In short: as §1

[1] = Drug repurposing screens with cells derived from glioblastoma tumor samples (AID 1345199); conditions: GBM patient neurospheres viability, ATP luminescence, 48 h; also: nearly all actives have a fitted effect of over 40% in size; also: potency is read from the fitted curve at half-maximal effect; as to activity, negative = cell killing: % is scaled to controls: 0 for no effect and ±100 for the full control effect
In short: (§2)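 Four patient lines of CD133+ GBM neurospheres were screened at several concentrations; hits were retested in those lines plus three slower-growing GBM lines, using 48-hour treatment and ATP-based viability.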

astro = experiment: as above; conditions: viability, ATP luminescence, 48 h; series mostly up to 45.9 µM
In short: as §2

WaGa = experiment: qHTS assay to identify novel small-molecules to repurpose for Merkel cell carcinoma treatment (AID 1296009); conditions: MCC and control cell lines, CellTiter-Glo viability, 72 h; series mostly up to 46 µM; also: nearly all actives have a fitted effect of over 60% in size; also: potency is read from the fitted curve at half-maximal effect
In short: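 Cells were incubated with compound for 72 hr at 37 degree celsius before CellTiter-Glo addition. Luminescence was normalized with no-cell wells as full cytotoxicity and DMSO as baseline.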

Es-2 = experiment: Primary qHTS to identify gynecologic anti-cancer compounds using libraries of approved drugs and bioactive compounds (AID 1345084); conditions: Gynecologic cancer cell panel viability, ATPlite luminescence, 48 h; series mostly up to 57.5 µM; also: nearly all actives have a fitted effect of over 55% in size; also: potency is read from the fitted curve at half-maximal effect
In short: as §1

Hek293T = experiment: as above; conditions: Gynecologic cancer cell panel viability, ATPlite luminescence, 48 h, control line for the selectivity index; series mostly up to 57.5 µM
In short: as §1

OV90 = experiment: as above; conditions: Gynecologic cancer cell panel viability, ATPlite luminescence, 48 h; series mostly up to 57.5 µM
In short: as §1

[2] = qHTS assay to identify inhibitors of the type 1 interferon - major histocompatibility complex class I in skeletal muscle: Counter screen cell viability and HiBit confirmation (AID 1347412); conditions: iHSKM muscle cells + IFN-b, HiBiT or CellTiter-Glo, 24 h; Potency: HiBiT; Viability, at 45.9 µM (top of the series); also: nearly all actives have a fitted effect of over 60% in size; also: potency is read from the fitted curve at half-maximal effect
In short: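 Duplicate plates, pinned identically: one read for HiBiT-tagged endogenous HLA-B luminescence, the other for ATP-content viability via CellTiter Glo. Cells were genome-engineered human myoblasts given 4 ng/ml IFN-b; compounds 12-pt, 1:3 from 46 uM final; 24 hr exposure.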

CAOV3 = experiment: Primary qHTS to identify gynecologic anti-cancer compounds using libraries of approved drugs and bioactive compounds (AID 1345084); conditions: Gynecologic cancer cell panel viability, ATPlite luminescence, 48 h; series mostly up to 57.5 µM; also: nearly all actives have a fitted effect of over 55% in size; also: potency is read from the fitted curve at half-maximal effect
In short: as §1

[3] = molecular target: Nuclear receptor subfamily 1 group I member 2 (Rattus norvegicus) (UniProt Q9R1A7); experiment: qHTS assay for small molecule activators of the rat pregnane X receptor (rPXR) signaling pathway (AID 651751; call rule not given here; also: 0% is about no effect); conditions: rPXR reporter cells, luciferase (One-Glo), 24 h
[4] = qHTS assay for small molecule activators of the human pregnane X receptor (PXR) signaling pathway (AID 720659; call rule not given here; also: 0% is about no effect)
[5] = at 45.9 µM (top of the series), tumour line B
[6] = at 45.9 µM (top of the series), tumour line D

Sequence of Nuclear receptor subfamily 1 group I member 2 (Rattus norvegicus) (Q9R1A7 whole entry, looked up): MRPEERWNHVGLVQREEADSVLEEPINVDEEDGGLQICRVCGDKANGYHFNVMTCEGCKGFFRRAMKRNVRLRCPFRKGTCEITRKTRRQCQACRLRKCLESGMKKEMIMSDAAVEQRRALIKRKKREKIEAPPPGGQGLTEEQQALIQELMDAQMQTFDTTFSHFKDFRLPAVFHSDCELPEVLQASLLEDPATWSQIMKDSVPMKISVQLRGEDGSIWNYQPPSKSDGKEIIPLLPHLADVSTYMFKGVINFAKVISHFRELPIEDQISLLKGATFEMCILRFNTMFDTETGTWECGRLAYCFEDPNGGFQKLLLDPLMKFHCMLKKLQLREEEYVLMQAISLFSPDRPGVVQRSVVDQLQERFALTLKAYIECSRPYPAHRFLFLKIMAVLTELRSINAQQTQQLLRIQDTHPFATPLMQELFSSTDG

S=C(NCc1ccc2c(c1)OCO2)N1CCN(c2ncnc3c2oc2ccccc23)CC1
inactive: Potency (HeLa) | Potency (JEG-3) | Potency (PA-1) | Potency (Tov-21-G) | Potency (Tov112D)

CCC(C)(C)C(=O)O[C@H]1C[C@@H](C)C=C2C=C[C@H](C)[C@H](CC[C@@H]3C[C@@H](O)CC(=O)O3)[C@H]21
active: Potency ([1]; tumour line A) 891 nM | Potency (astro) 3.55 µM
inactive: Potency (C33A) | Potency (CASKI) | Potency (JEG-3) | Potency (PA-1) | Potency (SKOV3) | Potency (Tov-21-G) | Potency (Tov112D) | activity, negative = cell killing ([1]; at 20 µM (top of the series), tumour line C) -22.9% | activity, negative = cell killing ([1]; at 21.2 µM (top of the series), tumour line B) -19.9%

CS(=O)(=O)c1cccc(CNc2nc(Nc3ccc4c(c3)CCC(=O)N4)ncc2C(F)(F)F)c1
inactive: Potency (C33A) | Potency (CASKI) | Potency (Es-2) | Potency (Hek293T) | Potency (OV90) | Potency (Tov112D)
active: Potency (WaGa) 16.6 µM | Potency [2] 11.1 µM

CC1(C)CNc2cc(NC(=O)c3cccnc3NCc3ccncc3)ccc21
inactive: Potency (C33A) | Potency (CAOV3) | Potency (CASKI) | Potency (Es-2) | Potency (HeLa) | Potency (Hek293T) | Potency (JEG-3) | Potency (PA-1) | Potency (SKOV3) | Potency (Tov-21-G) | Potency (Tov112D)

O=C(NOC[C@H](O)CO)c1ccc(F)c(F)c1Nc1ccc(I)cc1F
inactive: Potency (C33A) | Potency (CASKI) | Potency (HeLa) | Potency (Hek293T) | Potency (JEG-3) | Potency (PA-1) | Potency (SKOV3) | Potency (Tov112D)
active: Potency (astro) 0.447 µM

Nc1nc2[nH]cc(CCc3ccc(C(=O)N[C@@H](CCC(=O)O)C(=O)O)cc3)c2c(=O)[nH]1
active: Potency (WaGa) 2.35 µM | Potency ([1]; tumour line A) 251 nM
inactive: activity, negative = cell killing [1, 5] -23.6% | activity, negative = cell killing [1, 6] -14.3% | Potency (astro)

CNC(=O)c1ccccc1Sc1ccc2c(/C=C/c3ccccn3)n[nH]c2c1
active: Potency (CAOV3) 10 µM and 8.91 µM | Potency (CASKI) 11.2 µM | Potency (Es-2) 15.8 µM and 17.8 µM | Potency (HeLa) 3.98 µM and 3.55 µM | Potency (Hek293T) 10 µM and 12.6 µM | Potency (OV90) 11.2 µM | Potency (Tov-21-G) 11.2 µM | Potency (Tov112D) 8.91 µM | Potency (astro) 2 µM

CC(C)C[C@H](NC(=O)[C@@H](O)[C@H](N)Cc1ccccc1)C(=O)O
inactive: Potency (WaGa)

CNCc1ccc(-c2[nH]c3cc(F)cc4c3c2CCNC4=O)cc1
inactive: Potency (WaGa) | Potency (C33A) | Potency (CASKI) | Potency (Es-2) | Potency (HeLa) | Potency (Hek293T) | Potency (JEG-3) | Potency (OV90) | Potency (PA-1) | Potency (SKOV3) | Potency (Tov-21-G) | Potency (Tov112D)

CN(C)C(=O)c1ccc(S(=O)(=O)c2ccc(NC(=O)[C@@](C)(O)C(F)(F)F)c(Cl)c2)cc1
inactive: Potency (C33A) | Potency (CAOV3) | Potency (CASKI) | Potency (Es-2) | Potency (HeLa) | Potency (Hek293T) | Potency (JEG-3) | Potency (PA-1) | Potency (Tov-21-G) | Potency (Tov112D)

N#CC[C@H](C1CCCC1)n1cc(-c2ncnc3[nH]ccc23)cn1
inactive: Potency (WaGa) | Potency (C33A) | Potency (CASKI) | Potency (HeLa) | Potency (Hek293T) | Potency (JEG-3) | Potency (OV90) | Potency (PA-1) | Potency (Tov112D)

O=c1[nH]c(-c2ccc(C(F)(F)F)cc2)nc2c1CSCC2
inactive: Potency (WaGa)
active: Potency (Es-2) 28.2 µM

CCc1cc(Nc2nccc(-c3c(-c4ccc(OC)c(C(=O)Nc5c(F)cccc5F)c4)nc4ccccn34)n2)c(OC)cc1N1CCC(N2CCN(S(C)(=O)=O)CC2)CC1
inactive: Potency (WaGa) | Potency (C33A) | Potency (CASKI) | Potency (Es-2) | Potency (Hek293T) | Potency (JEG-3) | Potency (OV90) | Potency (SKOV3) | Potency (Tov-21-G) | Potency (Tov112D) | Potency [2]

COc1ccccc1[C@H](c1cccc2ccccc12)[C@@](C)(C#N)C(=O)N1CCC(c2cccc(C(F)(F)F)c2)CC1
inactive: Potency (C33A) | Potency (CASKI) | Potency (Es-2) | Potency (HeLa) | Potency (Hek293T) | Potency (JEG-3) | Potency (OV90) | Potency (PA-1) | Potency (Tov-21-G) | Potency (Tov112D)

NC[C@H](O)c1ccc(O)c(O)c1
inactive: Potency (C33A) | Potency (CAOV3) | Potency (CASKI) | Potency (Es-2) | Potency (HeLa) | Potency (Hek293T) | Potency (JEG-3) | Potency (OV90) | Potency (PA-1) | Potency (SKOV3) | Potency (Tov-21-G) | Potency (Tov112D) | activity, negative = cell killing [1, 5] -10.5% | activity, negative = cell killing [1, 6] -7.44% | activity, negative = cell killing ([1]; at 46 µM (top of the series), tumour line A) -26.2% | activity, negative = cell killing ([1]; at 46.1 µM (top of the series), tumour line C) -17.3% | Potency (astro) | max response [3] 2.15% | outcome [4]

Cc1cc(Nc2nc(N[C@@H](C)c3ncc(F)cn3)ncc2Cl)n[nH]1
active: Potency (HeLa) 4.47 µM | Potency (Tov-21-G) 14.1 µM | Potency [2] 1.4 µM
inactive: Potency (C33A) | Potency (Es-2) | Potency (Hek293T) | Potency (JEG-3)

Cc1oncc1C(=O)Nc1ccc(C(F)(F)F)cc1
active: Potency (CAOV3) 12.6 µM | Potency (CASKI) 31.6 µM | Potency (Es-2) 28.2 µM | Potency (HeLa) 25.1 µM | Potency (Hek293T) 14.1 µM | Potency (JEG-3) 25.1 µM | Potency (OV90) 17.8 µM | Potency (PA-1) 11.2 µM | Potency (SKOV3) 25.1 µM | Potency (Tov-21-G) 25.1 µM | Potency (Tov112D) 20 µM | Potency (astro) 10 µM
